Bioassay records from PubChem.
FLuc counter = counter-screen for miR-21 project: firefly luciferase inhibitors or activators; purified FLuc, Km substrates, luminescence inhibition; Potency, µM (top dose mostly 57.5 µM), for the others: at the top dose activity change, negative = inhibition, hits mostly inhibitors; 360,000 compounds, 6.9% hits; AID 588342;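 further: plate controls were vehicle for no effect and reference inhibitor for full effect; nearly all actives have a fitted effect of over 55% in size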
Target sequence (P08659 whole entry, looked up): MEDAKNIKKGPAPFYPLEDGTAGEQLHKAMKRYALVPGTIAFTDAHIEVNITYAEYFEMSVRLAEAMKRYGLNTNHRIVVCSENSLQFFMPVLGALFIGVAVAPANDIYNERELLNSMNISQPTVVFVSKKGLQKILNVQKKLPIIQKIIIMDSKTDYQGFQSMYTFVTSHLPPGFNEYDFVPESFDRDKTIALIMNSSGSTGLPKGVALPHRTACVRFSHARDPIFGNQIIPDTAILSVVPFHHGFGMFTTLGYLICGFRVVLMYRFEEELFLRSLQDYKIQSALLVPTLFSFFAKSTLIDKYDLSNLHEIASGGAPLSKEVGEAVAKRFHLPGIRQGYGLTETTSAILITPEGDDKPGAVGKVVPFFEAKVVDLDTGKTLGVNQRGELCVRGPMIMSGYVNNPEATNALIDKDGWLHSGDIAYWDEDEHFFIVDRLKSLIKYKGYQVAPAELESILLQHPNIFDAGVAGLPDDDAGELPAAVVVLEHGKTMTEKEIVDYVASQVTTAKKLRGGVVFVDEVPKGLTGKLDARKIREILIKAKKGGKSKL
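Purified P. pyralis luciferase, 10 nM final, with Km-level 10 uM D-luciferin and 10 uM ATP in 50 mM Tris acetate pH 7.5, 10 mM Mg acetate, 0.01% Tween-20, 0.05% BSA; 6-point qHTS titration about 60 µM downward; luminescence read.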
SMN2 splice up = SMN2 splice variant enhancement; 210,000 compounds, 2.8% hits; HEK293 SMN2-luciferase splicing reporter, luminescence, 30-36 h; Potency, µM (doses to about 46.1 µM), for inactives: at the highest dose activity change, positive = activation, usual class: activators; further: % of control where 0% means no effect; nearly all actives have a fitted effect of over 55% in size
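HEK293 cells carry an SMN2 minigene-luciferase reporter in which exon 7 inclusion puts luciferase in frame. Cells were seeded at 2000 cells/well, attached for 10-12 hours, then exposed to compounds for 30-36 hours at 37C before ONE-Glo luminescence.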
Rab9 prom act = Rab9 promoter activation; Huh7 Rab9 promoter-luciferase reporter, luminescence, 24 h; Potency, µM (highest dose often 9.22 µM), for the others: at the highest dose activation, negative = inhibition, actives largely listed as activators; 320,000 compounds, 2.8% hits; AID 485297; further: % of control where 0% means no effect; nearly all actives have a fitted effect of over 60% in size
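Rab9 promoter-driven luciferase in stably transfected Huh7 cells; 1500 cells/well rested 2 h, exposed to compound in DMSO for 24 h at 37 °C, 5% CO2. Luminescence read 10 min after adding luciferase reagent at ambient temperature.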
KinaseGlo FLuc = Kinase-Glo luciferase inhibition (counter-screen); Q27757; Kinase-Glo luciferase, ATP luminescence, 8 min; Potency, µM (doses to about 38.3 µM), for inactives: top-dose activity change, negative = inhibition, most hits filed as inhibitors; 200,000 compounds, 0.28% hits; AID 1379; further: on the % scale 0 is the no-effect control and ±100 the full control effect; nearly all actives have a fitted effect of over 60% in size
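Luminescence was the read-out, taken after 8-minute incubation at ambient temperature. Luciferase turned over luciferin with 10 uM ATP in imidazole pH 7.2 buffer containing KCl, MgCl2, Tween 20 and BSA.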
NPC1 prom act = NPC1 promoter activation. 320,000 compounds, 2.4% hits. AID 485313. Huh7 NPC1 promoter luciferase reporter, 24 h. Potency, µM (titrated, usually from 9.22 µM), inactives show at the highest dose activation, most hits filed as activators; further: % of control where 0% means no effect; nearly all actives have a fitted effect of over 60% in size
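Readout is luciferase luminescence, reflecting NPC1 promoter activation in stably transfected Huh7 cells after 24 h compound exposure at 37 °C in reduced-serum medium with 10% FBS.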
* marks the source's active call; other numbers are inactive results; ? = inconclusive; . = no result given; [ ] = remark or other dose. Compounds with a hit are over-represented: about 7.3% of the library has one in this group of screens. The call rests on the fitted dose curve; in most records, active means well fitted curve in the direction sought with a large enough effect; inconclusive means small, poorly fitted or top-dose-only effect, or another doubt; inactive means no such curve, though single readings can be large; an effect the other way counts as inactive or inconclusive. Potency means the concentration at half of the fitted maximal effect.

SMILES | FLuc counter | SMN2 splice up | Rab9 prom act | KinaseGlo FLuc | NPC1 prom act
O=C(NC1CCCC1)c1n[nH]c2ccccc12 | 24µM* | . | 2.8µM* | -12% | 3.2µM*
CCc1nnc2c(Nc3cc(OC)c(Cl)cc3OC)nc3ccccc3n12 | 3% | -6% | . | . | .
O=C(CCCn1c(=O)c2ccccc2n(Cc2cccc(Cl)c2)c1=O)NCCc1ccc(Cl)cc1 | -9% | -4% | . | . | .
CCc1nc2ccc(C(=O)NCc3ccc(SC)cc3)cc2nc1CC | 6% | . | . | . | .
Oc1ccc(/C=N/N2CCCCC2)c(O)c1O | ? | . | 0% | . | -3%
Cc1ccc(C(=O)Nc2cccc(-c3cn4ccccc4n3)c2)cc1 | 6µM* | . | ? | -2% | 24%
COC(=O)Cc1[nH]n(-c2ccccc2)c(=O)c1C=Nc1ccc(C)cc1 | 9.5µM* | . | -3% | . | 0%
CN(C)c1cccc(C(=O)N/N=C/c2ccsc2)c1 | 3µM* | 11µM* | 3.5µM* | 2% | 3.2µM*
CCOc1ccc2[nH]c3c(N4CCN(C(=O)c5ccco5)CC4)ncnc3c2c1 | ? | . | -4% | . | -1%
O=C(O)CSc1ccc([N+](=O)[O-])cc1[N+](=O)[O-] | . | -11%[9.22 µM] | . | 1%[7.66 µM] | .
COc1ccc(CNc2oc(-c3ccc(COc4ccccc4C)o3)nc2C#N)cc1 | -7% | . | . | . | .
CCC1CCCCN1C(=O)c1cc(-c2ccc(Cl)c(Cl)c2)on1 (configuration not stated) | 19µM* | 48% | ? | -2% | ?
COc1ccc(C(=O)Nc2ccccc2C(=O)OCc2cc(=O)n3nc(C4CC4)sc3n2)cc1 | -8% | . | . | . | .
COc1ccc(C(CC(=O)Nc2cc(Cl)c(OC)cc2OC)N2Cc3ccccc3C2=O)cc1 (configuration not stated) | -19% | . | . | . | .
CCOC(=O)c1noc2nc(C)n(CC(=O)Nc3ccc(OC)c(Cl)c3)c(=O)c12 | 2% | . | . | . | .
COc1ccc(-c2nn3c(-c4ccccc4C)nnc3c3ccccc23)cc1 | 2% | 12% | . | . | .
Cc1cc2nc([C@H](C)C(=O)c3ccc(Cl)cc3)c(=O)[nH]c2cc1C | . | 3.5µM* | . | -1%[7.66 µM] | .
CCOC(=O)c1cccc(NC(=O)Nc2ccc(OCC)cc2)c1 | 2.7µM* | 10µM* | 2.8µM* | 1% | 1.8µM*
Cc1ccc(CNC(=O)CSc2cc(C)[nH]c(=O)n2)cc1 | -13% | . | . | . | .
COc1cccc(NC(=O)c2sc(-n3nc(C)c(Cc4ccccc4Cl)c3C)nc2C)c1 | -1% | . | . | . | .
S=C(NCc1ccco1)Nc1ccc(Br)cc1Cl | 27µM* | 9% | ? | 1% | 30%
Cc1ccc(-c2cc(C(=O)NCCCn3ccnc3)c3ccccc3n2)s1 | 17µM* | -45% | -1% | -3% | 1%
CCn1cc(Br)c(C(=O)NN)n1 | 3% | 8% | 2% | 6% | ?
CSc1ccc(Cc2ccc(Cl)cc2Cl)nn1 | 17µM* | -11% | ? | 1% | 28%
O=C1C(c2ccccc2)=[N+]([O-])c2ccccc21 | 12µM* | . | 22% | . | 13%
SMILES | FLuc counter | SMN2 splice up | Rab9 prom act | KinaseGlo FLuc | NPC1 prom act
O=C(NCCC1=CCCCC1)c1cnc2n(c1=O)CCS2 | ? | 11µM* | ? | -1% | ?
NCCCCCCNS(=O)(=O)c1ccc2c(Cl)cccc2c1 | . | . | . | -2% | .
COc1ccc(NC(=O)/C=C/c2cccc(Br)c2)cn1 | 13µM* | . | ? | . | ?
c1ccc(-c2nc(-c3ccccn3)nc(-c3ccccn3)n2)nc1 | -1% | . | 1% | . | -4%
CCn1nnc(NC(=O)c2ccc(-c3ccc(Cl)cc3)o2)n1 | 17µM* | 26% | 20% | -2% | 19%
Cc1cc(NC(=O)c2ccc3[nH]c(C)c(C)c3c2)ccn1 | 15µM* | . | -1% | . | 0%
Cc1ccc(C(=O)O/N=C(\N)c2ccc(C(F)(F)F)cn2)cc1 | 2.1µM* | . | -5% | . | 2%
O=C(Nc1ccc(C(=O)N2CCCCC2)cc1)Nc1cccc(Cl)c1 | 11µM* | . | 3.2µM* | . | 4µM*
Cc1ccc(C(CC(=O)NCC2(c3ccccc3)CCCC2)c2ccccc2)c(O)c1 (configuration not stated) | -2% | -31% | . | . | .
Cc1nc(NC(=O)c2ccc(Br)s2)sc1C(=O)N(C)C | 7.6µM* | 11µM* | 3.5µM* | 0% | 3.2µM*
O=C(O)c1ccc(NC(=O)c2ccccc2NC(=O)c2ccccc2Cl)cc1 | 19µM* | . | -2% | . | -2%
COc1cc(/C=N/Nc2nc(Nc3ccc(C)cc3)nc(-n3nc(C)cc3C)n2)cc(OC)c1OC | ? | 13% | -8% | -3% | 5%
CCCCc1nnc(SCc2cc(=O)c3cc(C(=O)OCC)ccc3[nH]2)n1C | -11% | . | . | . | .
Cc1cccc(-n2nnnc2SCC(=O)c2cc(C)n(Cc3ccco3)c2C)c1 | -12% | -22% | 9% | 13% | 11%
COC(=O)C(=Cc1ccc(OCc2ccc([N+](=O)[O-])cc2)c(OC)c1)C(=O)OC | 9.5µM* | 16µM* | 1% | 0% | -1%
Fc1cccc(NCc2cn3ccccc3n2)c1 | 9.5µM* | 2.5µM* | 0.79µM* | ? | 1.8µM*
NC1=NC(=O)/C(=C\c2cccs2)S1 | ? | 3% | -6% | -6% | 0%
CCc1ccc(S(=O)(=O)c2nnn3c2nc(N(CC)Cc2ccccc2)c2cc(Cl)ccc23)cc1 | -6% | -2% | . | . | .
COc1ccc(/C=N/Nc2ccccn2)cc1OC | 7.6µM* | . | ? | . | ?
CCOC(=O)Cc1csc(NC(=O)/C=C/c2ccc(Br)o2)n1 | 6.7µM* | . | 0% | . | 1%
Cc1ccc(C)c(N2CCN(C(=O)c3cc(C)nc4c3c(C)nn4-c3cccc(F)c3)CC2)c1 | 1% | . | . | . | .
